Rows were chosen to be rich in hits. Some 1.1% of all compounds tested hit in one or more screens of this group.
COUP-TFII inh: NR2F2 (human) inhibition, primary screen; AID 686940; P24468; hit rate 0.7% among 370,000; inhibition, % at 8.6 µM; HEK293T NGFI-A luciferase reporter, luminescence;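 active = inhibition above a per-plate cutoff, mean inhibition of test wells between control levels plus 3 SD, cut at about 38% in these data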;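 also: cells cotransfected with COUP-TFII expression vector driving the NGFI-A reporter; 0% = median of COUP-TF2 test wells and 100% = reporter-only cells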
Target sequence (P24468 whole entry, looked up): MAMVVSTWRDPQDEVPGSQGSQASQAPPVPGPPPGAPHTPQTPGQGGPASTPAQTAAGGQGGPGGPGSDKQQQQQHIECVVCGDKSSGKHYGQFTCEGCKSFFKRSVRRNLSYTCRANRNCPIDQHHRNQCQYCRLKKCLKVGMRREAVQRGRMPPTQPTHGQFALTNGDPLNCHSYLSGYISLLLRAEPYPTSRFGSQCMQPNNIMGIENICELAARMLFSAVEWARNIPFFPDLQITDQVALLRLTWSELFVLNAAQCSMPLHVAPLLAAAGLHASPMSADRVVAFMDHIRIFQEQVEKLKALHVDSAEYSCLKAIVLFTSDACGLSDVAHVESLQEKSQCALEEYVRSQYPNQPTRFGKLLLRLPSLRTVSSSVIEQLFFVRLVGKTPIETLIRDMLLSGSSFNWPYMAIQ
SRC1 inh: human NCOA1 inhibition; Q15788; HEK293 GAL4-SRC1 luciferase reporter, luminescence; inhibition, % at 3.6 µM; hit rate 0.12% among 360,000;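 active = inhibition above the campaign mean plus 3 SD, with each screening campaign given its own cutoff, cut at about 60% in these data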;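 also: 0% = DMSO treated cells and 100% = gossypol at 36 µM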
GalR3 antagonist: human GalR3 antagonism; AID 651719; hit rate 0.44% among 360,000; HEK293 GalR3-CNG cAMP membrane potential fluorescence; galR3 body fused to GalR1 C-terminus; inhibition, % at 3 µM; O60755;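 active = inhibition above the screen-wide average plus 3 SD, cut at about 13% in these data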;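 also: forskolin and galanin both at EC90 stimulate the cells; cAMP rise reported by CNG channel membrane potential dye signal; 0% = forskolin plus galanin with DMSO and 100% = forskolin alone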
SRC2 inh: human SRC2 (NCOA2) inhibition; Q15596; HEK293 GAL4-SRC2 luciferase reporter, luminescence; inhibition, % at 9 µM; hit rate 0.17% among 370,000;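 active = inhibition above the mean inhibition of all tested compounds plus 3 SD, set per campaign, cut at about 52% in these data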;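 also: 0% = DMSO treated cells and 100% = cells given Gossypol at 36 µM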
NCOA3 inh: human NCOA3 inhibition. Q9Y6Q9. HEK293 GAL4-SRC3 luciferase reporter, luminescence. inhibition, % at 3.6 µM. hit rate 0.17% among 360,000. AID 588352;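 active = inhibition above a per-campaign cutoff, the mean of all compounds plus 3 SD, cut at about 60% in these data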;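 also: 0% = DMSO-treated cells and 100% = gossypol-treated cells at 36 µM; higher means less SRC3-driven luciferase light from the GAL4 reporter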
NR5A2 inv ag: inverse agonists of human LRH-1 (NR5A2) | O00482 | HEK293T StAR-luciferase reporter, LRH-1 transfected, 24 h | inhibition, % at 3.6 µM | hit rate 0.13% among 360,000 | AID 602396;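 active = inhibition above the mean inhibition of all tested compounds plus 3 SD, cut at about 73% in these data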;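 also: 0% = DMSO wells and 100% = reporter-only cells lacking LRH-1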
Gal4-VP16 ctr: counter-screen for COUP-TFII antagonists: inhibitors of VP16; shares compounds with COUP-TFII inh; HEK293 Gal4-VP16 luciferase reporter, luminescence; inhibition, % at 8.5 µM; hit rate 25% among 2,500; in the data active = inhibition above about 13%
COUP-TFII conf: confirmation of human COUP-TFII (NR2F2) inhibitors; HEK293 NGFI-A luciferase reporter, luminescence; shares compounds with COUP-TFII inh; inhibition, % at 8.5 µM; hit rate 45% among 2,500;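 active = mean inhibition over three repeats above a set limit taken from the earlier primary screen, cut at about 38% in these data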;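 also: 100% = cells given the luciferase reporter alone without the COUP-TF2 vector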
Numbers without * were called inactive; / = not tested or not shown.

SMILES	COUP-TFII inh	SRC1 inh	GalR3 antagonist	SRC2 inh	NCOA3 inh	NR5A2 inv ag	Gal4-VP16 ctr	COUP-TFII conf
COc1ccc2cc3cc(C(=O)Nc4cc(OC)c(OC)c(OC)c4)oc3nc2c1	50*	63*	-5	24	45	46	-6	19
COc1ccc(-c2csc(NC(=O)C3CCN(c4ncnc5sc(C)c(C)c45)CC3)n2)cc1OC	56*	79*	-2	23	60	18	12	87*
O=C(/C=C\Nc1ccc2c(c1)OCO2)c1ccccn1	46*	12	2	73*	34	-34	31*	52*
N=c1c2c(ccn1CCCc1ccccc1)Oc1ccc3ccccc3c1C2c1ccccc1 (stereo unspecified)	5	/	/	/	/	/	/	/
COc1ccc(NC(=O)C2Cc3c(-c4cccc(F)c4)ccnc3O2)cc1OC (stereo unspecified)	52*	9	-8	30	16	-3	1	34
O=C(O)C1CC=CCC1C(=O)Nc1ccc(F)c(F)c1 (stereo unspecified)	-4	2	2	-5	2	-24	/	/
N=C1/C(=C/c2ccc(-c3cccc(C(=O)O)c3)o2)C(=O)N=C2SC=C(c3ccccc3)N12	7	-31	0	-23	1	-35	/	/
O=c1ccc2cccc([N+](=O)[O-])c2[nH]1	4	10	-6	-27	5	20	/	/
O=C(NNS(=O)(=O)c1ccc(F)cc1)c1cc2ccccc2cc1O	4	10	-10	11	4	-7	/	/
COC(=O)[C@]12C[C@H](CC(=O)NCCCN3CCCC3=O)C(=O)N(Cc3ccco3)C1=C[C@H](COCc1ccccc1)O[C@@H]2C	4	/	/	-15	/	/	/	/
O=C(c1ccncc1)N1CC[C@H]2[C@H](CCCN2Cc2ccccc2)C1	6	/	/	-14	/	/	/	/
COc1cc(-c2cnc3c(NC=O)cc(-c4ccccc4)cn23)cc(OC)c1OC	-69	-38	-2	0	10	32	/	/
CCc1ccc(C(=O)Nc2nc3ccccc3[nH]2)cc1	74*	-13	-6	68*	4	-4	-13	29
CCOc1ccc(CN(C)C(=O)CCc2ccc(S(=O)(=O)N3CCCCCC3)cc2)cc1	41*	5	-4	24	25	20	1	19
CCn1c(SCC(=O)N2CCN(c3ccccc3)CC2)nnc1-c1c[nH]c2ccccc12	46*	16	/	20	12	7	8	37
Cc1ccc(-c2cc3cccc[n+]3cc2-c2ccc(C)cc2)cc1	66*	51	-4	1	55	84*	8	54*
O=C(Nc1nc2cc3c(cc2s1)OCCO3)C1=COCCO1	81*	54	2	68*	65*	44	56*	77*
N#Cc1c(NC(=O)CSc2ncn[nH]2)sc2c1CCCCC2	88*	36	-7	84*	49	53	81*	79*
Cc1ccc(NC(=O)C(C)c2cccc(C(=O)c3ccccc3)c2)cc1O (stereo unspecified)	48*	4	-3	0	15	28	9	33
COc1cccc(CN(C)C(=O)c2cc(COc3ccc(-n4cncn4)cc3)on2)c1	38*	14	-2	14	26	-8	-4	-1
CCOc1ccc(S(=O)(=O)Nc2cnc3ccccc3c2)cc1	43*	13	-9	17	22	14	-3	30
COc1ccc2cc3c(N)nn(C(=O)Cc4c[nH]c5ccccc45)c3nc2c1	42*	79*	-4	56*	51	55	24*	21
C=CCn1c(SCc2ccc(C(=O)Nc3nccs3)cc2)nnc1-c1ccc(C)c(Cl)c1	40*	-4	-5	22	19	0	-12	21
CC1CCCN(c2ncnc3c2cnn3-c2ccccc2)C1 (stereo unspecified)	24	23	1	2	15	3	/	/
COc1ccc2c(c1)CN1C(=O)N(C3CCCC3)S(=O)(=O)CC21 (stereo unspecified)	4	/	/	-12	/	/	/	/
SMILES	COUP-TFII inh	SRC1 inh	GalR3 antagonist	SRC2 inh	NCOA3 inh	NR5A2 inv ag	Gal4-VP16 ctr	COUP-TFII conf
O=C(CSc1cc(Cl)ccc1Cl)N/N=C/c1ccc[nH]1	56*	/	/	/	/	/	8	38*
OC[C@@H]1CN(Cc2ccc(-c3ccccc3)cc2)C[C@H](n2cnc3c(NCc4ccncc4)ncnc32)O1	59*	25	-2	26	8	3	-4	39*
COc1ccc(OC)c(Nc2nc(-c3sc(NC(=O)C(C)(C)C)nc3C)cs2)c1	31	11	-8	-24	-13	29	/	/
CCOC(=O)C1=C(C(=O)OCC)C2N(Cc3ccc(C#N)cc3)c3ccccc3[C@@]23C[C@@H](C(=O)OC)N(S(=O)(=O)c2cccs2)C3=N1 (stereo partly specified)	2	/	0	9	/	/	/	/
COc1ccc(CN(C)C(=O)CCc2ccc(S(=O)(=O)N3CCCCCC3)cc2)c(OC)c1	5	-3	-3	-9	13	21	/	/
CN(C)c1nc(N)c2nccnc2n1	7	-48	-7	0	-2	-25	/	/
CN1CCN(C(=S)NC(=O)c2ccc(Br)cc2)CC1	2	14	-6	-2	17	-3	/	/
Cc1c(CCC(=O)N[C@@H](CCCNC(N)=O)C(=O)O)c(=O)oc2cc3oc4c(c3cc12)CCCC4	53*	11	-9	68*	-1	-1	29*	29
CCc1ccc(NC(=O)c2ccc(F)c(S(=O)(=O)NCC3COc4ccccc4O3)c2)cc1 (stereo unspecified)	38*	-3	-3	17	23	10	-4	13
CCOC(=O)C1CCN(CC(=O)Nc2c(C(=O)OC)[nH]c3ccc(Cl)cc23)CC1	41*	2	-5	11	22	21	4	32
Cc1ccc(-c2c[n+]3c(n2-c2ccccc2)CCC3)cc1	60*	31	-2	30	32	29	-2	34
Cc1ccc(Cl)cc1N1CCN(C(=O)COc2ccc(S(=O)(=O)NC(C)C)cc2)CC1	38*	18	/	-4	1	-12	1	39*
COc1ccc(OC)c(NC(=O)CCC(=O)Oc2ccc(C)cc2)c1	39*	0	-8	-15	6	11	-6	0
CN(Cc1cccc(Cl)c1Cl)C(=O)c1cccc(S(=O)(=O)N2CCN(Cc3ccccc3)CC2)c1	42*	-3	0	11	1	31	-3	26
Cc1nc(S(=O)(=O)Cc2ccccc2)nc2c1CCC2	-3	-5	5	0	-12	-17	/	/
COc1cc(C(C)=O)ccc1OCC(=O)Nc1ccc(C)c(S(=O)(=O)N2CCCCCC2)c1	47*	4	-5	20	26	16	-6	20
COc1ccccc1CNc1nc(NCc2ccccc2OC)c2sccc2n1	53*	-4	-6	16	2	2	4	26
CCn1nc(C(=O)NNC(=O)CCOc2cc(C)ccc2C)c2ccccc2c1=O	19	-16	-4	3	6	0	/	/

High-throughput results as filed in PubChem BioAssay.
